Assay outcomes: PubChem BioAssay, several laboratories
CYP2C9 inh = inhibitors of human CYP2C9 | CYP2C9 Supersomes, luciferin-H conversion, luminescence | inhibition, % at 5 µM | 96,000 compounds, 20% hits;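 active = blocking of liver enzyme CYP2C9 beyond about 50% at 5 µM, limit read from the data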
Cav3 T inh = blocks human Cav3.2 T-type calcium channel | 100,000 compounds, 4% hits | O95180 | AID 449739 | Cav3.2-expressing cells, Fluo-4 calcium fluorescence FDSS; hits give low values | B-score at 10 µM;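 active = single-dose well whose peak fluorescence ratio is a statistical outlier from its plate by either plate-standardised score or position-corrected B-score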
CYP2C9 activ = activators of human CYP2C9; P11712; recombinant CYP2C9, luciferin-H conversion, luminescence; hits give high values; factor 1 = untreated enzyme, 0 = blocked; activation factor at 5 µM; 96,000 compounds, 1.4% hits; AID 1024;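 active = activation factor of 2 or more for CYP2C9 at a 5 µM dose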
CYP2C19 activ = cytochrome P450 2C19 (human) activation. activation factor at 5 µM. 96,000 tested, under 10 active. recombinant CYP2C19, luciferin-H EGE luminescence; hits give high values; 0 = fully inhibited enzyme, 1 = untreated enzyme. AID 1025. P33261;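 active = activation factor of at least 2 at 5 µM in the primary screen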
Target sequence (P33261 whole entry, looked up): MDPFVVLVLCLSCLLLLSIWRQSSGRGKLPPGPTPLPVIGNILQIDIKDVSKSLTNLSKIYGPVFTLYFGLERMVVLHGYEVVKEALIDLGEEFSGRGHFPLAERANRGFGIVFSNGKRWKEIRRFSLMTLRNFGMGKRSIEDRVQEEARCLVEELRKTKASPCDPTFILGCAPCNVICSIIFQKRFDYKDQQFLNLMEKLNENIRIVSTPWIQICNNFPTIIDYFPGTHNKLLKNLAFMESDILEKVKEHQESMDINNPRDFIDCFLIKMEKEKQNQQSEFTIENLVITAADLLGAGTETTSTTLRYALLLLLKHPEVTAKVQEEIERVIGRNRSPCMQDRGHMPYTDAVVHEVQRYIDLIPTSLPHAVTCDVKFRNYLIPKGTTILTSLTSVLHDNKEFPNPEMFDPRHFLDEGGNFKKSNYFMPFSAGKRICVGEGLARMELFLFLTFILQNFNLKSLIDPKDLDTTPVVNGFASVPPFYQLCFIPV
CYP2C19 inh = blocks human cytochrome P450 2C19 | 96,000 compounds, 21% hits | AID 778 | CYP2C19 Supersomes, luciferin-H EGE luminescence, 30 min | inhibition, % at 5 µM;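 active = CYP2C19 inhibition above a set limit at 5 µM in the primary screen, cut at about 50% in these data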
A number is an active result; - = inactive; . = no result given. Most compounds without a hit are left out; they make up all but 27% or so of the library.

SMILES	CYP2C9 inh	Cav3 T inh	CYP2C9 activ	CYP2C19 activ	CYP2C19 inh
O=C(O)C1C2C=CC(C2)C1C(=O)NC1CCS(=O)(=O)C1 (configuration not stated)	-	-	-	-	-
CCc1nn(C(C)C(=O)Nc2cccc(C)c2C)c(=O)c2cc3occc3n12 (configuration not stated)	66	-	-	-	71
O=C(CCNS(=O)(=O)c1cccc2nsnc12)NCCc1ccccc1	-	-	-	-	52
COC(=O)C1CCN(Cc2ccc(C)cc2)CC1	-	.	-	-	85.4
COc1cc(-c2nnc(SCC(=O)Nc3ccc4c(c3)OCCO4)o2)cc(OC)c1OC	75	-	-	-	-
CC(C(=O)O)n1c(C(F)(F)F)nc2ccccc21 (configuration not stated)	-	-	-	-	-
COc1ccc(C)cc1NC(=O)c1nnn(Cc2cc(C)ccc2C)c1N	-	-	2.4	-	-
Cc1cc(Cl)ccc1Oc1nccc(N(C)C)c1C#N	61.4	-	-	-	-
CCOC(=O)N1CCN(C(=O)CN(c2cc(C(F)(F)F)ccc2Cl)S(C)(=O)=O)CC1	-	-	-	-	54
COc1ccc(Cl)cc1NC(=O)CSc1nnc(COc2ccccc2)n1C	-	-	-	-	54.8
O=C(CCN1C(=O)COc2ccccc21)NCc1cccnc1	.	-	.	.	.
Cc1ccc(C(=O)CSc2nnc(CNc3nc(-c4ccccc4)cs3)n2C)cc1	-	-4.55	-	-	-
Cc1ccc(S(=O)(=O)C2(C(=O)Nc3cccc(F)c3)CC2)cc1	-	-	-	-	95
Cc1ccc(C(=O)Nn2cnnc2)cc1[N+](=O)[O-]	.	-	.	.	.
O=S(=O)(c1cccc(S(=O)(=O)N2CCN(c3ncccn3)CC2)c1)N1CCOCC1	.	-	.	.	.
COc1ccc(Cc2nc3ccc(S(N)(=O)=O)cc3[nH]2)cc1OC	-	-	-	-	-
N#CC1=C(SCC(=O)c2ccccc2)NC2=C(C(=O)CCC2)C1c1ccco1 (configuration not stated)	92.0	.	-	-	94.3
O=C1C(=O)N(CCCN2CCOCC2)C(c2cccs2)/C1=C(/O)c1ccc2c(c1)OCO2 (configuration not stated)	.	-	.	.	.
CCn1c(C2CC(=O)N(Cc3ccccc3)C2)nc2ccccc21 (configuration not stated)	-	-	-	-	53
Cn1c2ccccc2c(=O)c2c(=O)n(C3CCCCC3)c(-c3cccs3)nc21	95	-4.3	-	-	-
Cc1ccc(NC(=O)c2cc(-c3cccc(O)c3)on2)cc1C	-	-	2.9	-	-
CCN1CCCC1CNCc1ccc(Cl)cc1Cl (configuration not stated)	-	.	-	-	-
Cc1cccc(NC(=O)Cc2cccs2)n1	-	-	-	-	-
Cc1ccc2c(c1)nnn2C1CCN(S(=O)(=O)c2ccc3ccccc3c2)CC1	.	-	.	.	.
Cc1noc(C)c1C(=O)Nc1sc2c(c1C(N)=O)CCC2	-	-	-	-	-
SMILES	CYP2C9 inh	Cav3 T inh	CYP2C9 activ	CYP2C19 activ	CYP2C19 inh
COc1ccc(S(=O)(=O)N(CCCN2CCCC2=O)Cc2cc3c(C)cc(C)cc3[nH]c2=O)cc1	94	-	-	-	65
COc1ccc(NC(=O)CSC2CCCCC2)cc1	50.8	-	-	-	97.5
Cc1ccc(NC(=S)C2=C(O)c3sccc3N(C)S2(=O)=O)cc1	95	-	-	-	-
COc1ccc(-c2csc(Cc3nnc(N4CCOCC4)n3-c3ccccc3)n2)cc1	-	-	-	-	-
O=C(C1CC1)N1CCN(C(c2ccccc2)c2ccccc2)CC1	69	-	-	-	93
N#CCCn1c2ccccc2c2nc3ccccc3nc21	-	-	-	-	-
CCCCC1CC1C(=O)Nc1ccc(OC)c(OC)c1 (configuration not stated)	59.1	-	-	-	91.7
O=C(COc1ccc(Cl)cc1)NCc1nnc(SCC(=O)NCc2ccc3c(c2)OCO3)o1	70	-	-	-	-
Cc1ccnc(SCC(=O)N2CCC(C(N)=O)CC2)n1	-	-	-	-	-
CCN1CCc2c(sc3c2c(NCc2ccco2)nc2nnnn23)C1	52.7	-	-	-	-
CCn1c(=O)c(C(=O)Nc2nc3ccccc3[nH]2)c(O)c2ccccc21	-	-	-	-	-
CCCCCCCCCOC(=O)C(CC(=O)O)N1CCOCC1 (configuration not stated)	77.0	-	-	-	-
C=CCn1c(COc2ccc(CC)cc2)nnc1SC/C(O)=C(\C#N)c1nc2ccccc2[nH]1	-	-	-	-	-
Cc1ccc(CN(c2ccc(C(=O)N3CCOCC3)cc2)S(C)(=O)=O)cc1	-	-	-	-	-
Cn1c(SCC(=O)c2ccc3c(c2)Cc2ccccc2-3)nnc1-c1ccccc1	-	-	-	-	-
CCS(=O)(=O)CCSc1nc2c(cc1C#N)CCCC2	-	-	-	-	-
O=C(CC(=O)NCc1cccnc1)NCc1cccnc1	-	-	-	-	-
O=C(CN1CCCCC1)Nc1ccc(S(=O)(=O)N2CCCCCC2)cc1	-	-	-	-	-
Cc1nn(-c2ccccc2)c2c1C(c1cccs1)C(C#N)=C(N)O2 (configuration not stated)	79	.	-	-	-
COC(=O)c1ccccc1NC(=O)CSc1nc(-c2ccco2)cc(C(F)(F)F)n1	-	-	-	-	-
Fc1ccccc1-c1nc(-c2ccccc2)no1	.	-	.	.	.
O=C(OCC#CCSc1nnc(-c2ccc(Br)cc2)o1)c1ccco1	-	-	-	-	-
O=Cc1ccccc1Oc1ccccc1	-	-	-	-	-
Cc1nn(Cc2ccc([N+](=O)[O-])cc2)c(=O)n1-c1c(F)cccc1F	-	.	-	-	59
Cc1ccccc1-c1nnc2s/c(=C\c3ccc(N(C)C)cc3)c(=O)n12	-	.	-	-	-
SMILES	CYP2C9 inh	Cav3 T inh	CYP2C9 activ	CYP2C19 activ	CYP2C19 inh
O=C1CCCC2=C1C(c1ccncc1)c1c(nc(SCc3ccccc3Cl)[nH]c1=O)N2 (configuration not stated)	95	-	-	-	85
Cc1ccc(NC(=O)c2cc([N+](=O)[O-])ccc2NCc2cccnc2)cc1	91	-	-	-	83
CCOC(=O)/C(=N/Nc1ccc(Cl)cc1)S(=O)(=O)c1ccc(Cl)cc1	-	-	-	-	-
Cc1cc(NC(=O)CSc2nnnn2Cc2ccccc2)no1	.	-	.	.	.
N#Cc1nc(-c2ccccc2Cl)oc1N1CCCCC1	81	.	-	-	86
COCc1nc2ccccc2n1Cc1ccc(Br)cc1	89.7	-	-	-	99.5
CCSc1nnc(NC(=O)COc2ccccc2)s1	76	-	-	-	53
Cn1nc(C(F)(F)F)c(C#N)c1N1CCN(c2ccc(F)cc2)CC1	82	-	-	-	78
C[C@]12C(=O)N(c3ccc(Cl)cc3)C(=O)N1[C@@H]1c3ccccc3OC[C@@H]1[C@H]2c1ccccc1	.	-	.	.	.
